Measured values from PubChem BioAssay (NCI).
The panel holds about 83,000 compounds, 20% with a hit somewhere; the sample as a whole holds those more often.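 How to read the values: 0–100, growth inhibition (40 = 60% inhibited); 0, no net growth; -100 to 0, cell death (-40 = 40% of starting cells died; -100 = all dead).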 A number with no mark means an inactive call. Calls of active or inactive are those of the source. Rule for the calls: active = growth percent below 10; inactive = the rest.

Each compound was assayed on SF-539 CNS (assay: NCI-60 one-dose screen, 48 h (100 = growth as untreated, 0 = no growth, -100 = all killed)). Conditions: 10 µM unless noted.

Compound | growth
O=C(COc1cccc(/C=C2\COc3ccc(Cl)cc3C2=O)c1)c1ccc(Cl)cc1 | 87%
Cc1cc(Nc2ccc(C)c(Cl)c2)n2nc(C(F)(F)F)nc2n1 | 33.1%
CN(C)c1ccc(NC(=O)c2ccc(/C=C/C(=O)c3ncc[nH]3)cc2)cc1 | 6.24% (active)
O=[N+]([O-])c1ccccc1/C=N\NC(=S)N/N=C/c1ccccc1[N+](=O)[O-] | 56.3%
O=C(Oc1cccnc1)c1ccsc1Nc1ccnc(C(F)(F)F)c1 | 99.9%
OC(c1cc2cc(Cl)c(Cl)cc2c2cc(C(F)(F)F)ccc12)C1CCCCN1 (stereo unspecified) | -57.9% (active)
COc1ccc(-c2cc(-c3ccc(Nc4ccnc5cc(Cl)ccc45)cc3)nc(N3CCOCC3)n2)cc1 | -41.1% (active)
C=C1C(=O)O[C@H]2[C@H]1CC/C(COC(=O)NCCc1ccc(OC)c(OC)c1)=C\CC[C@@]1(C)O[C@@H]21 | 47.2%
O=[N+]([O-])c1ccc2c(c1)Cc1cc(F)ccc1-2 | 109%
CN1CCN(c2nc(NCCCNc3ccnc4cc(Cl)ccc34)c3ccccc3n2)CC1 | -71% (active)
Clc1ccc2c(NCCCCNc3nc(N4CCCCC4)nc4ccccc34)ccnc2c1 | -86.7% (active)
NC(=NC1C2CC3CC(C2)CC1C3)Nc1ccc(I)cc1 (stereo unspecified) | 32%
CCOc1nc(-c2ccccc2)cc2c(O)c(C(=O)O)[nH]c(=O)c12 | 94.6%
COc1ccc(Nc2cc(C)nc(N3CCN(c4ccnc5cc(Cl)ccc45)CC3)n2)cc1 | 54.7%
Cc1cc(N2CCN(c3ccnc4cc(Cl)ccc34)CC2)nc(N2CCOCC2)n1 | 96.6%
N#Cc1c(N)n(CCNC(=O)c2ccccc2)c2nc3ccccc3nc12 | 121%
COc1ccc(CN2c3ccccc3Sc3ccccc32)c(C(F)(F)F)c1 | -12.4% (active)
CCc1c(Nc2ccccc2C)nc(N)[nH]c1=O | 103%
CC(=O)c1cc2c(N)c(C(=O)Nc3ccccc3)sc2nc1C | 72.5%

Compound | growth
CCCCC/C(C=C(C#N)C#N)=C/c1ccccc1 | 92.3%
OCCNc1nccc(N2CCN(c3ccnc4cc(Cl)ccc34)CC2)n1 | 79.6%
Cc1cc(N2CCSCC2)nc(NC2CCCC(Nc3ccnc4cc(Cl)ccc34)C2)n1 (stereo unspecified) | -93.1% (active)
COc1ccc(Nc2c3c4c(cccc4[nH]c2=O)C(=O)c2ccccc2-3)cc1 | -31.3% (active)
O=C1/C(=C/c2ccccc2O)N=C2SCCCN12 | 95.4%
COc1cc2c(cc1O)CC[C@@H]1[C@@H]2CC[C@]2(C)[C@@H](OCCCN(C)C)CC[C@@H]12 | -85% (active)
O=C(Cn1cccc(Nc2ccccc2)c1=O)Nc1ccccc1 | 97.1%
Cc1cc(N2CCN(c3ccnc4cc(Cl)ccc34)CC2)nc(NC2CCCCC2)n1 | 43%
CSc1ccc(SC2c3ccc(C)cc3Oc3nc(N)c(C#N)c(N)c32)cc1 (stereo unspecified) | -86.7% (active)
O=c1ccccc(-c2ccc(-c3ccco3)cc2)c1O | -2.44% (active)
O=C(COc1ccc(/C=C2\CSc3ccccc3C2=O)cc1)Nc1nccs1 | 111%
CN(C)CCCNc1c2ccccc2nc2ccccc12 | 89.6%
O=C(Cc1ccc(/C=C/C(=O)c2ncc[nH]2)cc1)Nc1ccccc1 | -23.3% (active)
CC/C=C\C/C=C\C[C@H]1C/C=C2/C(=O)C=C[C@@H]2C/C=C\CCC(=O)O1 | -25.5% (active)
COc1cccc(-c2nc(SCC(=O)Nc3ccc(C(=O)/C=C/c4ccc(OC)c(OC)c4)cc3)[nH]c(=O)c2C#N)c1 | 86.2%
Cc1cc(N2CCN(C)CC2)nc(NC2CCCC(Nc3ccnc4cc(Cl)ccc34)C2)n1 (stereo unspecified) | -84.3% (active)
Clc1ccc2nc3nc4ccc[nH]c4cc3c2c1 | 83.7%
COc1ccc2c(c1)C(=O)/C(=C/c1ccccn1)CC2 | 72%
COc1ccc(C2Nc3c(c(C(C)(C)C)nn3-c3ccccc3)C(=O)CS2)cc1 (stereo unspecified) | 109%

These compounds were tested on UACC-257 melanoma in the same assay as above. Conditions: 10 µM unless noted.

Compound | growth
O=C(COc1cccc(/C=C2\COc3ccc(Cl)cc3C2=O)c1)c1ccc(Cl)cc1 | 104%
Cc1cc(Nc2ccc(C)c(Cl)c2)n2nc(C(F)(F)F)nc2n1 | 74.4%
CN(C)c1ccc(NC(=O)c2ccc(/C=C/C(=O)c3ncc[nH]3)cc2)cc1 | 91.7%
O=[N+]([O-])c1ccccc1/C=N\NC(=S)N/N=C/c1ccccc1[N+](=O)[O-] | 83.2%
O=C(Oc1cccnc1)c1ccsc1Nc1ccnc(C(F)(F)F)c1 | 76%
OC(c1cc2cc(Cl)c(Cl)cc2c2cc(C(F)(F)F)ccc12)C1CCCCN1 (stereo unspecified) | -73% (active)
COc1ccc(-c2cc(-c3ccc(Nc4ccnc5cc(Cl)ccc45)cc3)nc(N3CCOCC3)n2)cc1 | 79%
C=C1C(=O)O[C@H]2[C@H]1CC/C(COC(=O)NCCc1ccc(OC)c(OC)c1)=C\CC[C@@]1(C)O[C@@H]21 | 62.9%
O=[N+]([O-])c1ccc2c(c1)Cc1cc(F)ccc1-2 | 87.1%
CN1CCN(c2nc(NCCCNc3ccnc4cc(Cl)ccc34)c3ccccc3n2)CC1 | 17.7%
Clc1ccc2c(NCCCCNc3nc(N4CCCCC4)nc4ccccc34)ccnc2c1 | -83.5% (active)
NC(=NC1C2CC3CC(C2)CC1C3)Nc1ccc(I)cc1 (stereo unspecified) | 0.379% (active)
CCOc1nc(-c2ccccc2)cc2c(O)c(C(=O)O)[nH]c(=O)c12 | 60.7%
COc1ccc(Nc2cc(C)nc(N3CCN(c4ccnc5cc(Cl)ccc45)CC3)n2)cc1 | 62.6%
Cc1cc(N2CCN(c3ccnc4cc(Cl)ccc34)CC2)nc(N2CCOCC2)n1 | 88.6%
N#Cc1c(N)n(CCNC(=O)c2ccccc2)c2nc3ccccc3nc12 | 97.9%
COc1ccc(CN2c3ccccc3Sc3ccccc32)c(C(F)(F)F)c1 | 53.9%
CCc1c(Nc2ccccc2C)nc(N)[nH]c1=O | 115%
CC(=O)c1cc2c(N)c(C(=O)Nc3ccccc3)sc2nc1C | 68.4%

Compound | growth
CCCCC/C(C=C(C#N)C#N)=C/c1ccccc1 | 54%
OCCNc1nccc(N2CCN(c3ccnc4cc(Cl)ccc34)CC2)n1 | 84%
Cc1cc(N2CCSCC2)nc(NC2CCCC(Nc3ccnc4cc(Cl)ccc34)C2)n1 (stereo unspecified) | -79.3% (active)
COc1ccc(Nc2c3c4c(cccc4[nH]c2=O)C(=O)c2ccccc2-3)cc1 | 64.1%
O=C1/C(=C/c2ccccc2O)N=C2SCCCN12 | 103%
COc1cc2c(cc1O)CC[C@@H]1[C@@H]2CC[C@]2(C)[C@@H](OCCCN(C)C)CC[C@@H]12 | -77.4% (active)
O=C(Cn1cccc(Nc2ccccc2)c1=O)Nc1ccccc1 | 99.6%
Cc1cc(N2CCN(c3ccnc4cc(Cl)ccc34)CC2)nc(NC2CCCCC2)n1 | -0.92% (active)
CSc1ccc(SC2c3ccc(C)cc3Oc3nc(N)c(C#N)c(N)c32)cc1 (stereo unspecified) | -76.3% (active)
O=c1ccccc(-c2ccc(-c3ccco3)cc2)c1O | 0.169% (active)
O=C(COc1ccc(/C=C2\CSc3ccccc3C2=O)cc1)Nc1nccs1 | 97.3%
CN(C)CCCNc1c2ccccc2nc2ccccc12 | 104%
O=C(Cc1ccc(/C=C/C(=O)c2ncc[nH]2)cc1)Nc1ccccc1 | 97.2%
CC/C=C\C/C=C\C[C@H]1C/C=C2/C(=O)C=C[C@@H]2C/C=C\CCC(=O)O1 | -13.3% (active)
COc1cccc(-c2nc(SCC(=O)Nc3ccc(C(=O)/C=C/c4ccc(OC)c(OC)c4)cc3)[nH]c(=O)c2C#N)c1 | 97.4%
Cc1cc(N2CCN(C)CC2)nc(NC2CCCC(Nc3ccnc4cc(Cl)ccc34)C2)n1 (stereo unspecified) | -73.6% (active)
Clc1ccc2nc3nc4ccc[nH]c4cc3c2c1 | 85.8%
COc1ccc2c(c1)C(=O)/C(=C/c1ccccn1)CC2 | 81%
COc1ccc(C2Nc3c(c(C(C)(C)C)nn3-c3ccccc3)C(=O)CS2)cc1 (stereo unspecified) | 101%
